# Assay results taken from PubChem BioAssay (NCATS).
# Inconclusive results are not listed. Active and inactive are the calls of the source. Calls come from the whole dose curve; as a rule, active = well fitted curve in the direction sought with a large enough effect in the signal ratio; inconclusive = small, poorly fitted or top-dose-only effect, or a change in a side signal; inactive = no such curve, though single readings can be large or run the other way; the % refers to the signal ratio.
# Biological target: Tumor necrosis factor (Homo sapiens) (UniProt P01375)
# Assay: qHTS assay to identify small molecules that stimulate Tumor Necrosis Factor-alpha (TNF-alpha) secretion (AID 651757); note: 0% is about no effect
# Details: Human cells, HTRF 665/615 ratio; series mostly up to 92.2 µM; activation (TNF-alpha secretion): at the top concentration
# Description: National Center for Advancing Translational Sciences [NCATS]
# NIH Chemical Genomics Center [NCGC]
# National Institutes of Environmental Health Sciences [NIEHS]
# National Toxicology Program [NTP]
# Tumor Necrosis Factor-alpha (TNF-alpha), a secreted cytokine, plays an important role in inflammatory diseases and immune disorders. TNF-alpha, a 17 kDa cytokine, is mainly secreted by activated macrophages and monocytes in response to several inflammatory and immunological stimuli. To study the effect of environmental chemicals on TNF-alpha secretion, a homogeneous TNF-alpha assay was developed using Time Resolved fluorescence (HTRF) technology based on Time Resolved Fluorescent Resonance Energy Transfer (TR-FRET) (Leister et al., Current Chemical Genomics, 5:21-29, 2011). This assay allows measuring TNF-alpha secreted from the cells in a 1536-well plate format.
# THP-1 cells were dispensed at 3000 cells/5ul/well in 1536-well white solid plates. After addition of 23 nl of compound, positive controls and DMSO only, the assay plates were incubated at 37 C for 17 hrs, followed by addition of 5 uLof mixture of cryptate labeled and XL665 labeled anti-TNF-alpha antibodies. After the assay plates were incubated at room temperature for 3 hr, the plates were measured by an EnVision plate reader.
# Sequence of Tumor necrosis factor (Homo sapiens) (P01375 whole entry, looked up): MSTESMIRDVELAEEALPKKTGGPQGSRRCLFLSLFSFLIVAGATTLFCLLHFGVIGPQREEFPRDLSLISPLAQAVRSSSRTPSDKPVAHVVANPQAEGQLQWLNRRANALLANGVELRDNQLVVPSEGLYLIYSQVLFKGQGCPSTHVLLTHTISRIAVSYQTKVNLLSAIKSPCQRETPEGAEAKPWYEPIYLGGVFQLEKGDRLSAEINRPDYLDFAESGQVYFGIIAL
Structure (SMILES),activation (TNF-alpha secretion),outcome
Brc1ccccc1-c1ccccc1,-0.187% (inactive),
CC(C)(C)c1ccc(O)c(O)c1,-0.076% (inactive),
Cc1ccc(O)cc1,-0.913% (inactive),
O=C(c1ccccc1)c1ccccc1,-0.239% (inactive),
Cc1cc(C(C)(C)C)c(O)c(C(C)(C)C)c1,0.286% (inactive),
CC(C)(c1ccc(O)cc1)c1ccc(O)cc1,,inactive
O=C(Oc1ccccc1)c1ccccc1O,0.0319% (inactive),
CC(C)C(C)(C)C(C)(C)C(C)(C)S,-0.0497% (inactive),
CCCCC(CC)COC(=O)c1ccccc1C(=O)O (stereo unspecified),0.0563% (inactive),
OCc1c[nH]c2ccccc12,0.554% (inactive),
CCCCCCCCCCCCCCCC[n+]1ccccc1,-0.0464% (inactive),
CC(=O)OC/C=C(C)/C=C/C=C(C)/C=C/C1=C(C)CCCC1(C)C,0.292% (inactive),
c1ccc2occc2c1,0.254% (inactive),
C1=CC2C3C=CC(C3)C2C1 (stereo unspecified),0.0265% (inactive),
Oc1ccccc1,-0.312% (inactive),
O=C(NO)c1ccccc1,-1.2% (inactive),
